Values joined by “and” are separate entries in the source; they are usually repeats but may differ in a detail not shown here. Identical values can stand only once. Inconclusive results are not listed. Active and inactive are the calls of the source. The calls were made as follows, unless noted: active = hit-call score of the fitted dose curve at least 0.9, where 1 is the maximum; inactive = score below 0.9.
Assays:
[1] = BSK_3C_SRB: Viability Assessment in the BioMAP Diversity Plus: 3C Assay (AID 2283023); conditions: primary human endothelial cells (HUVEC);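 also: fitted both ways against DMSO so a hit may be signal rise or drop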
Method in brief: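 Cytotoxicity readout in parallel HUVEC 3C cultures: after 24 h compound exposure, cells fixed with 10% TCA, stained with 0.1% SRB and read at 560 nm. Gain or loss relative to DMSO fitted.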

[2] = read-out: Matrix Metallopeptidase 1 (MMP1), MMP1 (gene 4312); experiment: BSK_BE3C_MMP1: BioMAP Diversity Plus: BE3C Assay for Matrix Metallopeptidase 1 (MMP1) Biomarker Activity (AID 2283024); conditions: primary human bronchial epithelial cells; actives raise or lower the signal
Method in brief: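 MMP1 signal, measured by ELISA after a 24 h chemical exposure of human primary bronchial epithelial cells, is analysed with bidirectional fitting using DMSO as negative control.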

[3] = read-out: Pselectin, SELP (gene 6403); experiment: BSK_4H_Pselectin: BioMAP Diversity Plus: 4H Assay for Pselectin Biomarker Activity (AID 2283026); conditions: primary human endothelial cells (HUVEC); actives raise or lower the signal
Method in brief: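 Endothelial primary cells (human umbilical vein) are dosed, incubated 24 h, and assayed for surface P-selectin by ELISA; responses in either direction are fitted relative to the DMSO negative control.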

[4] = BSK_4H_SRB: Viability Assessment in the BioMAP Diversity Plus: 4H Assay (AID 2283027); conditions: primary human endothelial cells (HUVEC);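 also: cells exposed to compound for 24 h before staining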
Method in brief: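 Cytotoxicity read-out in primary human endothelial cells: after 24 h compound exposure, cells were TCA-fixed (10%), stained with 0.1% SRB and absorbance taken at 560 nm. Values fitted in both directions relative to DMSO.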

[5] = BSK_BE3C_SRB: Viability Assessment in the BioMAP Diversity Plus: BE3C Assay (AID 2283028); conditions: primary human bronchial epithelial cells
Method in brief: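 Cytotoxicity read-out: SRB (0.1%) staining of TCA-fixed (10%) human lung bronchial epithelial cells, absorbance 560 nm, 24 h post-dosing. Curves fitted both directions relative to DMSO.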

[6] = read-out: Urokinase-type plasminogen activator receptor (uPAR), PLAUR (gene 5329); experiment: BSK_4H_uPAR: BioMAP Diversity Plus: 4H Assay for Urokinase-type plasminogen activator receptor (uPAR) Biomarker Activity (AID 2283030); conditions: primary human endothelial cells (HUVEC); actives raise or lower the signal
Method in brief: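 uPAR level read by ELISA on HUVEC cultures (BioMAP 4H) 24 h post-dosing, analyzed for gain or loss relative to DMSO. Parallel SRB staining assessed overt cytotoxicity.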

[7] = read-out: Vascular endothelial growth factor receptor 2 (Homo sapiens) (UniProt P35968); experiment: BSK_4H_VEGFRII: BioMAP Diversity Plus: 4H Assay for Vascular endothelial growth factor receptor 2 (VEGFR2) Biomarker Activity (AID 2283031); conditions: primary human endothelial cells (HUVEC); actives raise or lower the signal
Method in brief: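 Measured by ELISA after 24 h of compound treatment: VEGFR2 on primary human umbilical vein endothelial cells, fitted in both directions relative to DMSO. Parallel cultures received SRB staining (560 nm) for overt cytotoxicity.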

[8] = read-out: Human Leukocyte Antigen - DR isotype (HLADR), HLA-DRA (gene 3122); experiment: BSK_BE3C_HLADR: BioMAP Diversity Plus: BE3C Assay for Human Leukocyte Antigen - DR isotype (HLADR) Biomarker Activity (AID 2283032); conditions: primary human bronchial epithelial cells; actives raise or lower the signal
Method in brief: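 Chemicals are dosed onto BE3C bronchial epithelial cultures of human origin and left 24 h. HLA-DR is then measured by ELISA, and the endpoint is fitted in both directions using DMSO as the activity baseline.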

[9] = read-out: Vascular cell adhesion molecule 1 (VCAM1), VCAM1 (gene 7412); experiment: BSK_4H_VCAM1: BioMAP Diversity Plus: 4H Assay for Vascular cell adhesion molecule 1 (VCAM1) Biomarker Activity (AID 2283033); conditions: primary human endothelial cells (HUVEC); actives raise or lower the signal;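 also: cell-surface VCAM-1 protein measured by ELISA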
Method in brief: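 Chemicals are added to primary human umbilical vein endothelial cells. After 24 h, VCAM-1 levels are measured by ELISA. Values come from bidirectional fitting referenced to DMSO.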

[10] = read-out: Interferon-gamma inducible Protein 10 (IP10), CXCL10 (gene 3627); experiment: BSK_BE3C_IP10: BioMAP Diversity Plus: BE3C Assay for Interferon-gamma inducible Protein 10 (IP10) Biomarker Activity (AID 2283034); conditions: primary human bronchial epithelial cells; actives raise or lower the signal
Method in brief: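 IP-10 quantified by ELISA serves as the endpoint. Cells: primary human bronchial epithelium, read 24 h after compound addition. Activity is derived by bidirectional fitting with DMSO as negative control.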

[11] = read-out: Monokine induced gamma interferon (MIG), CXCL9 (gene 4283); experiment: BSK_BE3C_MIG: BioMAP Diversity Plus: BE3C Assay for Monokine induced gamma interferon (MIG) Biomarker Activity (AID 2283035); conditions: primary human bronchial epithelial cells; actives raise or lower the signal;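 also: MIG protein measured by ELISA in BE3C cultures after 24 h of dosing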
Method in brief: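 ELISA quantified MIG after 24 h exposure of primary bronchial epithelial cultures, analysed in both directions relative to DMSO. Cytotoxicity tracked in parallel cultures by sulforhodamine B staining.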

[12] = read-out: Plasminogen activator inhibitor-1 (PAI1), SERPINE1 (gene 5054); experiment: BSK_BE3C_PAI1: BioMAP Diversity Plus: BE3C Assay for Plasminogen activator inhibitor-1 (PAI1) Biomarker Activity (AID 2283037); conditions: primary human bronchial epithelial cells; actives raise or lower the signal
Method in brief: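 Values derive from bidirectional fitting against DMSO baseline of PAI-1 levels, measured by ELISA in human bronchial epithelial cells 24 h after compound addition.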

[13] = read-out: urokinase plasminogen activator (uPA), PLAU (gene 5328); experiment: BSK_BE3C_uPA: BioMAP Diversity Plus: BE3C Assay for urokinase plasminogen activator (uPA) Biomarker Activity (AID 2283038); conditions: primary human bronchial epithelial cells; actives raise or lower the signal;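 also: uPA protein level quantified by ELISA in cell cultures; uPA read one day after compound addition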
Method in brief: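 ELISA for uPA on human primary bronchial epithelial cultures 24 h post-treatment, gain or loss against DMSO. Parallel SRB staining (0.1% after 10% TCA fixation, 560 nm) assessed overt cytotoxicity.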

[14] = read-out: Interleukin-6 (IL6), IL6 (gene 3569); experiment: BSK_CASM3C_IL6: BioMAP Diversity Plus: CASM3C Assay for Interleukin-6 (IL6) Biomarker Activity for (AID 2283040); conditions: primary human coronary artery smooth muscle cells; actives raise or lower the signal
[15] = read-out: Tissue plasminogen activator (tPA), PLAT (gene 5327); experiment: BSK_BE3C_tPA: BioMAP Diversity Plus: BE3C Assay for Tissue plasminogen activator (tPA) Biomarker Activity (AID 2283041); conditions: primary human bronchial epithelial cells; actives raise or lower the signal;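 also: tPA level quantified by ELISA one day after compound addition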
Method in brief: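 Gain- or loss-of-signal in tPA, measured by ELISA, derived by bidirectional fitting against DMSO. Cells: human primary bronchial epithelial; read at 24 h after chemical dosing.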

[16] = molecular target: human Vitamin D Receptor (VDR), VDR (gene 7421) (UniProt P11473); experiment: ATG_VDR_TRANS: Attagene TRANS-FACTORIAL HepG2 Assay for human Vitamin D Receptor (VDR) (AID 2283022; active = hit-call score of the fitted dose curve at least 0.9, where 1 is the maximum)
human Vitamin D Receptor (VDR), VDR (gene 7421), sequence (P11473 whole entry, looked up, the tested form may be a part): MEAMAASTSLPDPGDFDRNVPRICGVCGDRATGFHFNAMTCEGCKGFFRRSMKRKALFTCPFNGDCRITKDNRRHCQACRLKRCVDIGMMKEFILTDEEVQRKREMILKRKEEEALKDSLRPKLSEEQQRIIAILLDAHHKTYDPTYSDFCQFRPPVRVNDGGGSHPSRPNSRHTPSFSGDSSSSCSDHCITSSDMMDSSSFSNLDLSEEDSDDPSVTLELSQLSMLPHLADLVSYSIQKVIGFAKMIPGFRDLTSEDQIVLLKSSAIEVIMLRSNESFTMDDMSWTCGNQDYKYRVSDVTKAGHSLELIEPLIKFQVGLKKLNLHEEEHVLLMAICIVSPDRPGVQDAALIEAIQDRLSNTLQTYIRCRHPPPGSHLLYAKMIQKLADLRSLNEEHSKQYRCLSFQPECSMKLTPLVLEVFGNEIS
Method in brief: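 Transactivation by an exogenous VDR-Gal4 chimera in transiently transfected HepG2 cells was measured as reporter transcript level 24 hours after chemical treatment. RT-PCR products were analysed by capillary electrophoresis and fitted in the positive direction relative to DMSO.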

[17] = BSK_3C_Vis: BioMAP Diversity Plus: 3C Assay for Morphology Visualization (AID 2283025); conditions: primary human endothelial cells (HUVEC);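 also: fitted both ways so gain or loss versus DMSO counts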
Method in brief: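 Morphology read by light microscopy serves as a background control for the multiplexed 3C assay in human umbilical vein endothelial cells, taken 24 h after dosing, with DMSO as the negative control and bidirectional curve fitting.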

[18] = read-out: Transforming growth factor beta 1 (TGFb1), TGFB1 (gene 7040); experiment: BSK_BE3C_TGFb1: BioMAP Diversity Plus: BE3C Assay for Transforming growth factor beta 1 (TGFb1) Biomarker Activity (AID 2283036;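 also: TGF-b1 protein level measured by ELISA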); conditions: primary human bronchial epithelial cells; actives raise or lower the signal
Method in brief: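 Bronchial epithelial primary cells are treated with test chemical, then TGF-b1 is quantified by ELISA after 24 hours. Values derive from bidirectional fitting against DMSO, with cytotoxicity checked by SRB staining in parallel cultures.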

[19] = read-out: Urokinase-type plasminogen activator receptor (uPAR), PLAUR (gene 5329); experiment: BSK_BE3C_uPAR: BioMAP Diversity Plus: BE3C Assay for Urokinase-type plasminogen activator receptor (uPAR) Biomarker Activity (AID 2283039); conditions: primary human bronchial epithelial cells; actives raise or lower the signal;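 also: uPAR protein level measured by ELISA on the cells; cells exposed to compound for one day before measurement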
Method in brief: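 Steps: dose human primary bronchial epithelial cells, incubate 24 h, measure uPAR by ELISA, then fit gain- or loss-of-signal response bidirectionally relative to DMSO.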

Measured: AC50

CC(=O)[C@H]1CC[C@H]2[C@@H]3CC=C4C[C@@H](O)CC[C@]4(C)[C@H]3CC[C@]12C
inactive: [2] | [3] | [4] | [5] | [6] | [7] | [8] | [9] | [10] | [11] | [12] | [13] | [14] | [15]
active: [1] 11.1 µM and 7.02 µM

C=C[Si](OCC)(OCC)OCC
inactive: [16] | [1] | [2] | [17] | [3] | [4] | [5] | [6] | [7] | [8] | [9] | [10] | [11] | [18] | [12] | [13] | [14] | [15]

Cc1ccc2n[nH]nc2c1
inactive: [1] | [2] | [17] | [3] | [4] | [5] | [6] | [7] | [8] | [9] | [10] | [11] | [18] | [12] | [13] | [19] | [14] | [15]

C[C@H]1C[C@@H]2[C@H]([C@@H](O)C[C@@]3(C)[C@H]2CC[C@]3(O)C(=O)CO)[C@@]2(C)C=CC(=O)C=C12
active: [14] 352 nM and 321 nM
inactive: [1] | [2] | [3] | [4] | [5] | [6] | [7] | [8] | [9] | [10] | [11] | [12] | [13] | [15]

— PubChem BioAssay (EPA / NIEHS)
